Results reported in PubChem BioAssay (NCATS).
The source made the active and inactive calls. The rule behind the calls is not given here.

Test: qHTS assay for small molecule activators of the human pregnane X receptor (PXR) signaling pathway (AID 720659); note: 0% is about no effect
Settings: DPX-2 HepG2 CYP3A4-luciferase, 24 h; series mostly up to 92.3 µM; activation: at the top concentration

Which “activation” value does the source give for Cc1cc(=O)[nH]c(=S)[nH]1 here?
The value was -3.82% (inactive).

With CCN(CC)C(=O)c1cccc(C)c1 as the compound, how does the outcome read?
The outcome was “inactive”.

With O=C1C(c2[nH]c3ccccc3c2O)=Nc2ccccc21 as the compound, how does the “activation” value read?
The value was -7.37% (inactive).

For OC[C@@H](O)[C@@H](O)[C@H](O)[C@H](O)CO, which “activation” value is on record?
Its value is 3.3% (inactive).

Which outcome does the source give for O=C(O)CCCCC1CCSS1 (configuration not stated) here?
The outcome was “inactive”.

With Cc1ccc(C(C)C)c(O)c1 as the compound, how does the “activation” value read?
Its value is 9.44% (inactive).

For O=C(OOC(=O)c1ccccc1)c1ccccc1, which “activation” value is on record?
The value was -7.17% (inactive).

For CCCCCC(N)=O, which “activation” value is on record?
Its value is -2.24% (inactive).

For Cc1c(N(C)C)c(=O)n(-c2ccccc2)n1C, which outcome is on record?
The outcome was “inactive”.

Which “activation” value does the source give for COC(=O)c1ccc(O)cc1 here?
Its value is 8.24% (inactive).

Which outcome does the source give for Nc1ccc(S(=O)(=O)c2ccc(N)cc2)cc1 here?
The outcome was “inactive”.

For FC(F)(F)C(Cl)Br (configuration not stated), which “activation” value is on record?
Its value is -3.53% (inactive).

Which “activation” value does the source give for CC(=O)NS(=O)(=O)c1ccc(N)cc1 here?
The value was -8.97% (inactive).

Which “activation” value does the source give for CC[N+](CC)(CC(=O)Nc1c(C)cccc1C)Cc1ccccc1 here?
Its value is 66.7% (inactive).

With CCCCCCCC(=O)OCC(COC(=O)CCCCCCC)OC(=O)CCCCCCC as the compound, how does the “activation” value read?
The value was -6.15% (inactive).

For CC(=O)Nc1cccc(O)c1, which “activation” value is on record?
The value was -6.9% (inactive).

With CC(=O)Nc1ccc(C(=O)O)cc1 as the compound, how does the “activation” value read?
The value was -5.71% (inactive).

For CCCC(O)C(CC)CO (configuration not stated), which “activation” value is on record?
Its value is -0.577% (inactive).

Which “activation” value does the source give for O=C1c2cccc(O)c2C(=O)c2c(O)cccc21 here?
Its value is -2.92% (inactive).

Which outcome does the source give for CC(=O)OCC(COC(C)=O)OC(C)=O here?
The outcome was “inactive”.

For COc1ccc(O)cc1, which “activation” value is on record?
Its value is -1.26% (inactive).

Which “activation” value does the source give for Cc1c(C(=O)NCCO)[n+](=O)c2ccccc2n1[O-] here?
The value was 7.46% (inactive).

For CCCCCCCCCCCCCCCCCCO, which “activation” value is on record?
Its value is 12.6% (inactive).

With Cc1cc(O)cc(C)c1Cl as the compound, how does the “activation” value read?
The value was 5.58% (inactive).

For C=CCNC(N)=S, which “activation” value is on record?
Its value is -11.3% (inactive).

For O=C(c1ccccc1)C(O)c1ccccc1 (configuration not stated), which outcome is on record?
The outcome was “inactive”.

For CC(=O)Nc1ccccc1, which “activation” value is on record?
Its value is -14% (inactive).
